Binding signal data for 87 sequences are collected here from paper PMC10668032, “Altered binding affinity of SIX1-Q177R correlates with enhanced WNT5A and WNT pathway effector expression in Wilms tumor”.

Over roughly 33,000 sequences, “e-score” has its median near -0.05; the highest 2% begin near 0.38. The list comes from a sample in which the highest values are over-represented; it also holds similar and randomly drawn sequences.

The target of the test is T1, SIX1-Q177R homeodomain (human, UniProt Q15475 108-198, Q177R).
T1 sequence: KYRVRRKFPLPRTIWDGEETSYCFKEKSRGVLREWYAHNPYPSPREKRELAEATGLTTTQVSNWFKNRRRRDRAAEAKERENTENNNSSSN
Kind of test: universal protein binding microarray; Universal all-10-mer PBM (8x60K, AMADID 030236), 300 nM GST-tagged protein, Alexa Fluor 488 anti-GST; buffer, salt, pH and temperature not stated (as in Berger); high values mean tight binding. Particulars: protein: ivt; tags: N-terminal GST; dsDNA, one strand shown. The procedure, abridged:
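Duplicate protein binding microarrays (universal 'all 10-mer', 8×60K format) were incubated with GST-tagged homeodomains at 300 nM final concentration. Binding was quantified as 8-mer E-scores with the Universal PBM Analysis Suite.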
Regarding AAGTGTGA, the binding signal amounted to 0.188 ± 0.0231 E-score.
The figure for GTTGGACA is 0.245 ± 0.0116 E-score; for CACTGTGA it is 0.177 ± 0.00305 E-score; for CCGGGATC it is 0.164 ± 0.0362 E-score.
As for ACTATATC, the binding signal was 0.178 ± 0.0197 E-score.
The figure for CACGTGAC is 0.258 ± 0.0152 E-score; for ACACTCAG it is 0.387 ± 0.00387 E-score; for ACACCCGC it is 0.4623 ± 0.00219 E-score.
The figure for TGGAGTAA is 0.233 ± 0.068 E-score; for CCGACTCC it is 0.159 ± 0.044 E-score.
The figure for AGGCACCA is 0.178 ± 0.0251 E-score.
For the sequence ACACAGGT, the binding signal worked out at 0.252 ± 0.0297 E-score.
As to CACACCCC, the binding signal was found to be 0.402 ± 0.0285 E-score.
Regarding CGTGTATC, the binding signal is 0.39 ± 0.00909 E-score.
With AACTGGTG, the binding signal came out at 0.364 ± 0.0186 E-score.
The figure for GTGTCGAA is 0.448 ± 0.00926 E-score; for GACTCCCC it is 0.161 ± 0.0189 E-score; for AGCACCAA it is 0.196 ± 0.00899 E-score.
For ACTGATCC the value was 0.16 ± 0.00427 E-score.
Regarding ACCTAGTG, the binding signal stood at 0.232 ± 0.0203 E-score.
The figure for TCTTAACA is 0.202 ± 0.0606 E-score; for AGCACCCT it is 0.172 ± 0.0259 E-score; for CAGTGTAG it is 0.4232 ± 0.00358 E-score.
Regarding CCCTTGTA, the binding signal amounted to 0.2081 ± 0.00151 E-score.
For CGCACACC, the binding signal is 0.395 ± 0.0298 E-score.
In the case of ACCCACCC, the binding signal worked out at 0.276 ± 0.0223 E-score.
As to ACCCGAGT, the binding signal was determined as 0.259 ± 0.0341 E-score.
For ACCACACT, the binding signal stood at 0.2703 ± 0.00247 E-score.
The figure for CTAGCACC is 0.203 ± 0.0347 E-score.
As for TGCCGACA, the binding signal turned out to be 0.177 ± 0.00329 E-score.
The figure for GGGTGATA is 0.218 ± 0.0149 E-score.
For CAACACCA the value was 0.4741 ± 0.00414 E-score.
On to AGTGTCGG, for which the binding signal worked out at 0.4212 ± 0.00372 E-score.
For the sequence ACCGAACC, the binding signal stood at 0.197 ± 0.00959 E-score.
Consider CGATAACA, for which the binding signal came out at 0.232 ± 0.018 E-score.
The figure for GTGTTGTA is 0.389 ± 0.00682 E-score.
In the case of ACCGCACC, the binding signal stood at 0.247 ± 0.013 E-score.
As for AAGCGACA, the binding signal is 0.229 ± 0.0424 E-score.
CGGTGTTA: the binding signal was determined as 0.4847 ± 0.00334 E-score.
Take CCGGGTAG: the binding signal was found to be 0.169 ± 0.0152 E-score.
The figure for TAGTAGCA is 0.159 ± 0.00204 E-score; for CACCTATA it is 0.301 ± 0.00719 E-score.
For AACCGGTG the value was 0.299 ± 0.0429 E-score; for CACCAGGA, 0.25 ± 0.00664 E-score; for TGTTGAAA, 0.219 ± 0.0411 E-score.
For CACCTAAG the value was 0.263 ± 0.00735 E-score; for ACCCCTTG, 0.237 ± 0.00827 E-score; for ATACCGGA, 0.178 ± 0.0104 E-score.
Consider GGTGTCCA, for which the binding signal was determined as 0.48 ± 0.00796 E-score.
The figure for TCAGGGGA is 0.165 ± 0.0187 E-score; for ATGTGTCG it is 0.188 ± 0.0615 E-score.
Turning to CACCACTC, the binding signal came out at 0.322 ± 0.00333 E-score.
ACCCCACG: the binding signal amounted to 0.267 ± 0.00597 E-score.
The figure for CGAATGAC is 0.198 ± 0.0214 E-score; for CTGACACA it is 0.297 ± 0.0288 E-score.
For CACCCGCC the value was 0.339 ± 0.0104 E-score; for ACCAGAGT, 0.16 ± 0.0333 E-score.
Turning to CCCCAGGA, the binding signal amounted to 0.173 ± 0.00623 E-score.
Take GCACGACC: the binding signal came to 0.255 ± 0.00765 E-score.
For GGGATCAA the value was 0.189 ± 0.0285 E-score; for CACCTAGG, 0.225 ± 0.0248 E-score.
For CGGGGTAG the value was 0.221 ± 0.00415 E-score; for CCCCCTGA, 0.277 ± 0.0278 E-score; for AGCACCAT, 0.16 ± 0.0114 E-score.
Take GTACAACA: the binding signal was determined as 0.2 ± 0.0164 E-score.
For ACGACACC, the binding signal worked out at 0.487 ± 0.00563 E-score.
The figure for AACACCTC is 0.456 ± 0.0111 E-score; for GTTCTACA it is 0.239 ± 0.00598 E-score.
For ACCCTAGA the value was 0.176 ± 0.00214 E-score; for GTGTGCAA, 0.252 ± 0.0153 E-score.
The figure for ACGGTGCG is 0.167 ± 0.0105 E-score; for ACTCCCCA it is 0.163 ± 0.025 E-score.
Turning to TACACCTA, the binding signal was found to be 0.47 ± 0.00841 E-score.
GGGTGTAA: the binding signal was found to be 0.478 ± 0.01 E-score.
The figure for ACACGGCA is 0.3737 ± 0.00357 E-score; for GAGATGTA it is 0.1954 ± 0.000318 E-score; for ACCCGGAA it is 0.272 ± 0.0105 E-score.
The figure for CAGGCAGG is 0.186 ± 0.0165 E-score; for AGGGTATC it is 0.363 ± 0.0101 E-score; for CCCTGACG it is 0.152 ± 0.00643 E-score.
For GAGTGTGC the value was 0.184 ± 0.00494 E-score.
Consider GTGGGTCA, for which the binding signal was 0.166 ± 0.0309 E-score.
With ATGGAGTG, the binding signal worked out at 0.274 ± 0.0146 E-score.
The figure for AGCACCTC is 0.178 ± 0.00186 E-score.
The figure for GTGTCGCA is 0.442 ± 0.0148 E-score; for CACCGAAG it is 0.283 ± 0.0113 E-score.
For GAGCACAC the value was 0.262 ± 0.0319 E-score.
